These results are taken from PubChem BioAssay (NCATS).

Structures are written as SMILES. Records with an inconclusive call do not appear. Unmarked numbers belong to inactive results. The source made the active and inactive calls. Calls follow the shape of the dose curve; as a rule, active = well fitted inhibition curve with a large enough effect; inconclusive = small, poorly fitted or top-dose-only effect; inactive = flat fitted curve, though single readings scatter.
% is scaled to controls: 0 for no effect and ±100 for the full control effect; potency is read from the fitted curve at half-maximal effect.

A short description of this assay: Primary qHTS for inhibitors of nuclear receptor binding SET domain protein 2 (NSD2) in an isogenic RCH-ACV NSD2 p.E1099K mutant (9B) (AID 1645876). Also: nearly all actives have a fitted effect of over 70% in size. The settings on record: RCH-ACV (leukaemia line) NSD2 E1099K (9B) viability, CellTiter-Glo, 72 h; series mostly up to 44.9 µM; activity change, negative = viability loss: at the top concentration.
On to `C=C1C(=O)O[C@H]2C[C@H](C)C(/C=C/C(C)=O)=CC[C@H]12`, for which the Potency is 1480 nM (active).

As to `OC1CCC(Oc2cccc3cnc(Nc4ccc5nc[nH]c5c4)nc23)CC1` (centres undefined), the Potency was 590 nM (active).

For the molecule `CC1=C2[N-][C@H]([C@H](CC(N)=O)[C@@]2(C)CCC(=O)NC[C@@H](C)OP(=O)([O-])O[C@H]2[C@@H](O)[C@@H](n3cnc4cc(C)c(C)cc43)O[C@@H]2CO)[C@]2(C)N=C(C(C)=C3N=C(C=C4N=C1[C@@H](CCC(N)=O)C4(C)C)[C@@H](CCC(N)=O)[C@]3(C)CC(N)=O)[C@@H](CCC(N)=O)[C@]2(C)CC(N)=O.O.[Co+2]`, the “activity change, negative = viability loss” value is -11.2%.

For the molecule `CC(C)c1c(-c2ccccc2)nc2c(C#N)c[nH]n2c1=O`, the “activity change, negative = viability loss” value is -15.8%.

Consider `C=C1C(=O)O[C@@H]2[C@H]3C(C)=CC[C@@]34O[C@@]4(C)CC[C@@H]12`, for which the Potency was 5250 nM (active).

Turning to `CN(C)C/C=C/C(=O)Nc1ccc(C(=O)N2CCC[C@@H](Nc3ncc(Cl)c(-c4c[nH]c5ccccc45)n3)C2)cc1`, the Potency was 166 nM (active).

`Fc1cccc(-n2cnc3c(NCc4nc5c(F)c(F)ccc5[nH]4)nc(N4CCOCC4)nc32)c1`: the Potency is 166 nM (active).

As to `O=C(/C=C\n1cnc(-c2cc(C(F)(F)F)cc(C(F)(F)F)c2)n1)NNc1cnccn1`, the Potency is 2630 nM (active).

As for `CS[C@H]1SC[C@@H]2C(=O)N(C)[C@H](C(C)C)C(=O)OC[C@H](NC(=O)c3cnc4ccccc4n3)C(=O)N[C@H](C)C(=O)N(C)[C@H]1C(=O)N(C)[C@H](C(C)C)C(=O)OC[C@H](NC(=O)c1cnc3ccccc3n1)C(=O)N[C@H](C)C(=O)N2C`, the Potency was 1.5 nM (active).
